Bioassay records from PubChem BioAssay.
IP6K1 inh = Primary qHTS assay for small molecule inhibitors of Inositol hexaphosphate kinase 1 (IP6K1); Inositol hexakisphosphate kinase 1 (Homo sapiens), Q92551; activity change, % (series mostly up to about 58 µM); IP6K1 kinase, ADP-Glo luminescence, 2 h; active compounds read low; 140,000 compounds, 0.81% hits; in the data active = activity change below about -25%; also: % is scaled to controls: 0 for no effect and ±100 for the full control effect
Target sequence (Q92551 whole entry, looked up): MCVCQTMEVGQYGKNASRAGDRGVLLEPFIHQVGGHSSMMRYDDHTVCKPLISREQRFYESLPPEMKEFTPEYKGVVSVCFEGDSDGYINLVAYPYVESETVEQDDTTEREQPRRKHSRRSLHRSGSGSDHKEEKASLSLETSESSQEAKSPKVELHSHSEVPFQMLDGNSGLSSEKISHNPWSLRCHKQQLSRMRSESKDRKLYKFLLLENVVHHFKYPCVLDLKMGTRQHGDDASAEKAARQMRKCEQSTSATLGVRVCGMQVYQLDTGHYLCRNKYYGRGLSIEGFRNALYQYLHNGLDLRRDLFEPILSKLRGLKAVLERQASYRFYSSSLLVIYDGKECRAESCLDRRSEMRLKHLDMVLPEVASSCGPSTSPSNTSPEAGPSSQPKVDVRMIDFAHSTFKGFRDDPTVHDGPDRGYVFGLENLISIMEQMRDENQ
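ADP-Glo luminescence measures ADP made by human IP6K1 during a 2 h RT reaction with ATP/IP6 (mix at 1.3 mM/130 uM); top library doses 57.5 and 19.1 uM final.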
HEK293 viab = GF-AFC viability counterscreen for inhibitors of alpha-synuclein gene (SNCA) expression; HEK-293-SNCA-luc viability, GF-AFC fluorescence, 24 h; Potency, µM (top dose mostly 57.1 µM), for the others: at the top dose activity change, negative = cytotoxicity, most hits filed as cytotoxic; 150,000 compounds, 0.12% hits; AID 1671193, 2021;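 also: potency is read from the fitted curve at half-maximal effect; 0% = DMSO-treated cells and -100% = medium-only wells without cells; nearly all actives have a fitted effect of over 30% in size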
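HEK-293-SNCA-luc cells (1500/well) plated 24 h, then exposed 24 h to a dilution series; GF-AFC added 30 min at 37C, fluorescence 405/540 nm; normalised to medium-only and DMSO wells, Hill fit.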
KDM5B inh = Primary screen for KDM5B Histone Demethylases FDH-coupled qHTS; AID 1347165, 2019; Potency, µM (series often up to 57.7 µM), hits mostly inhibitors; 220,000 compounds, 2.6% hits; KDM5B demethylase, FDH-coupled NADH fluorescence (FDH is formaldehyde dehydrogenase); also: potency is read from the fitted curve at half-maximal effect; 0% is about no effect; nearly all actives have a fitted effect of over 70% in size
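Coupled FDH/NAD⁺ fluorescence readout. KDM5BΔAP 200 nM final; compound titration, 10 min RT preincubation; substrate mix 12.5 µM H3K4me3, 25 µM 2-OG, 50 µM Fe(II), 100 µM ascorbate, 0.25 mM NAD⁺, 0.25 U/mL FDH; ΔRFU over 30 min.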
SNCA expr inhib = Primary qHTS assay for inhibitors of alpha-synuclein gene (SNCA) expression. HEK-293 SNCA-luciferase knock-in, luminescence, 24 h. Potency, µM (highest dose often 57.2 µM), without a hit: top-dose activity change, negative = inhibition, most hits filed as inhibitors. 140,000 compounds, 0.17% hits;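 also: potency is read from the fitted curve at half-maximal effect; plate controls were DMSO cells for no effect and cell-free wells for full effect; nearly all actives have a fitted effect of over 45% in size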
The depositor's hits bear a star; i = inactive; ? = inconclusive; nt = not tested or not shown; [ ] = remark or other dose. The list is not random: actives were taken first. Their share in the collection is about 2.9%. Unless noted, calls follow the shape of the dose curve; as a rule, active = well fitted curve in the direction sought with a large enough effect; inconclusive = small, poorly fitted or top-dose-only effect, or another doubt; inactive = no such curve, though single readings can be large; an effect the other way counts as inactive or inconclusive.

SMILES | IP6K1 inh | HEK293 viab | KDM5B inh | SNCA expr inhib
O=C(CCc1ccccc1)N1CCN(c2cc(-c3cccs3)[nH]n2)CC1 | 6.9 | 1.0% | ? | 26.5%
COc1ccc(-n2cc(CN3CCN(C)C(C)C3)c(-c3cccc(F)c3)n2)cc1 (stereo not drawn) | -2.7 | -7.2% | 25.1µM* | 12.3%
Cc1cc(Cl)ccc1NC(=O)CN1c2ccc(S(N)(=O)=O)cc2CC1C (stereo not drawn) | nt | nt | i | nt
CCc1ccc(NC(=O)OC)cc1 | nt | nt | i | nt
CN(C)C(=O)Cc1c[nH]c2ncc(-c3cccnc3)cc12 | -0.3 | 9.8%[87.6 µM] | i | -23.7%[87.6 µM]
CC1(COc2ccccc2)COc2ccc(C(=O)NCc3cccc(F)c3)cc2N1 (stereo not drawn) | 5.1 | -15.6%[87.6 µM] | 31.6µM* | -34.7%[87.6 µM]
Cc1nc(-c2cccc(Cl)c2)n(Cc2nc(-c3ccc(OC(C)C)cc3)oc2C)c(=O)c1CCO | 3.3 | 1.3% | 11.2µM* | 8.4%
CCCn1cc(-c2ccncc2)cc1C(=O)NCc1ccccc1 | -2.6 | 1.8% | i | 23.1%
COc1ccc2cc(C(=O)N3CCC4(CC3)CC(C(=O)N3CCOCC3)N(C)C4)[nH]c2c1 (stereo not drawn) | -5.8 | -1.5% | 25.1µM* | 8.1%
Cn1nc(-c2nncn2CC2CC2)c2c1CCN(C(=O)c1cn[nH]c1-c1ccccc1)C2 | -7.2 | 6.8% | i | -21.9%
COc1ccc(-c2ccnc3nc(Cc4ccc(F)cc4)nn23)cc1OC | -8.5 | -4.0% | 28.2µM* | 7.8%
COc1cccc(NC(=O)NC[C@H]2O[C@@H](CC(=O)N3CCc4ccccc43)[C@H](O)[C@@H]2O)c1 | -8.2 | -10.4% | i | 6.1%
Cc1ccc(CNC(=O)c2nc(SCc3ccc(C)cc3)ncc2Cl)cc1 | -6.5 | 8.8% | i | ?
COCC(=O)N1CC[C@H](c2nnc(-c3ccc(C)cc3)o2)C1 | 13.5 | -0.1%[87.6 µM] | i | 7.4%[87.6 µM]
Cc1cc(CNC(=O)C(C)Cn2nc(C)nc2C)c2[nH]c(-c3ccccc3)c(C)c2c1 (stereo not drawn) | 13.4 | -23.2% | i | 14.9%
CC(C)c1ccc(C#N)c(N2CC[C@H](N3CCOCC3)[C@H](CCCO)C2)n1 | 2.9 | -5.9% | 28.2µM* | -15.7%
CCN(CC)S(=O)(=O)c1ccc(C)c(NC(=S)Nc2ccc(F)c(F)c2F)c1 | nt | nt | i | nt
COCCNc1ccc(-c2noc([C@@H]3CCCN3Cc3ccccc3F)n2)cn1 | -12.8 | -4.1%[87.6 µM] | ? | -7.4%[87.6 µM]
O=C(N[C@H]1CO[C@H]2[C@@H]1OC[C@@H]2Nc1nccc(-c2cccs2)n1)c1ccccc1 | -8.9 | ? | 35.5µM* | 15.7%[87.6 µM]
CC(C)Nc1ncc(C(=O)NC2CC(=O)N(Cc3cccc(F)c3)C2)cn1 (stereo not drawn) | 20.7 | 2.3% | 22.4µM* | ?
O=C(NCc1nc(-c2cccs2)no1)c1ccc(Oc2cccnc2)cc1 | nt | nt | i | nt
Cc1ccc(NC(=O)c2cc3n(n2)CC(c2ccc(Cl)cc2)OC3)cc1F (stereo not drawn) | 25.7 | 3.0% | 28.2µM* | -16.8%
Cc1cccc(C(=O)NCc2nnc3cc(-c4nc(C(C)C)no4)ccn23)c1 | 14.9 | 5.5% | 28.2µM* | 2.7%
Cn1ncc2c(C(=O)NCCCc3ccccc3)cc(-c3cccc(F)c3)nc21 | 1.6 | nt | nt | nt
O=C(NCCc1ccc(Cl)cc1)c1nc(-c2ccc(F)cc2)c2ccccn12 | -0.9 | -5.2% | 25.1µM* | 9.1%
SMILES | IP6K1 inh | HEK293 viab | KDM5B inh | SNCA expr inhib
CN(C)C[C@@H]1CN(Cc2ccncc2)C[C@H]1N | 1.7 | -4.0% | 17.8µM* | -7.9%
CN(C)c1ncc2c(n1)C(C)(C(=O)Nc1ccncc1)CCC2 (stereo not drawn) | 8.0 | 4.7%[87.6 µM] | 31.6µM* | -11.7%[87.6 µM]
CN(Cc1cnccn1)C(=O)[C@H]1CCC[C@@H](O)C1 | 29.6 | -10.6% | i | -16.0%
O=C(Nc1ccccc1)c1cc2n(n1)CC(c1ccc(Br)cc1)OC2 (stereo not drawn) | 26.8 | 7.5% | 31.6µM* | 22.1%
O=C(O)[C@@H]1CN(Cc2ccccc2)C[C@@H]1C(=O)N1CCN(c2ccccn2)CC1 | 3.8 | -15.8% | 22.4µM* | 6.8%
COC(=O)Cn1c(=O)c2c(nc(-n3nc(C)cc3C)n2CCc2ccccc2)n(C)c1=O | nt | nt | i | nt
COc1cccc(-n2nc(C(=O)O)cc2-c2ccc(C3CCCCC3)c(Cl)c2)c1 | -38.2* | -14.6% | nt | nt
Cc1nc2ncccn2c1C(=O)N[C@H]1CCOC[C@H]1C1CCOCC1 | 7.2 | 5.4% | 28.2µM* | -6.4%
CCOc1ccc(CN(Cc2ccccc2)Cc2cc(=O)n3nc(CC)sc3n2)cc1 | nt | nt | i | nt
Cc1cncc(NC(=O)CC2COc3ccc(C(=O)N(C)C)cc3N2C)c1 (stereo not drawn) | 0.0 | -9.1% | i | -21.1%
Cc1ccc(-c2noc([C@@H]3C[C@@H](O)CN3Cc3ncc[nH]3)n2)cc1F | 16.4 | -6.8%[87.6 µM] | i | 200.2%[87.6 µM]
COCCOc1cc(-c2noc([C@@H]3CCCN3C3CCN(C(C)=O)CC3)n2)ccn1 | -8.3 | -2.0%[87.6 µM] | i | 12.1%[87.6 µM]
CC(C)NC(=O)NC1CCN(C(=O)c2ccc(-c3ncccc3C#N)cc2)CC1 | 24.3 | 11.3%[12.5 µM] | nt | 23.4%
O=C(CCC1CCN(S(=O)(=O)c2ccccc2)CC1)NCc1ccccc1 | 9.9 | 2.7% | 22.4µM* | -12.2%
CCN(CC)c1cc(CCC(=O)NCCN2CCCCCC2)ccn1 | 13.3 | -20.0% | 28.2µM* | -15.4%
C[C@@H]1CN(C(=O)c2cc(-c3ccco3)nc3c(Cl)cccc23)C[C@]1(C)O | 4.6 | -16.9% | i | -16.7%
O=C(O)c1ccnc2ccccc12 | nt | nt | i | nt
Cc1csc(CN2CCCC(c3n[nH]c(=O)n3-c3ccccc3)C2)n1 (stereo not drawn) | 5.9 | -0.6% | i | 4.0%
O=C(c1ccsc1)N1CCc2c(nc3cc[nH]n3c2=O)C1 | 27.2 | 8.4% | 25.1µM* | -6.8%
COCCN1CCC2(C1)CN(C)c1ccc(C(=O)NCc3ccccc3)cc12 (stereo not drawn) | -2.2 | 5.0%[87.6 µM] | 35.5µM* | 124.3%[87.6 µM]
N#CCSc1nnc(-c2ccccc2F)n1-c1ccccc1 | nt | nt | i | nt
O=C(Cn1nc(-c2ccc(F)cc2)ccc1=O)NC1CCCc2c1[nH]c1ccccc21 (stereo not drawn) | -16.9 | 5.9% | 14.1µM* | -21.1%
COc1ccc(-c2nc3cnccn3c2NCCC(=O)N2CCCCCC2)cc1 | 3.8 | ? | 28.2µM* | 0.4%
O=C(NCc1ccncc1)c1cc(C2CC2)nc2onc(C3CCCN3)c12 (stereo not drawn) | 8.9 | 1.9% | 79.4µM* | -0.9%
COc1nccnc1NC1CCN(C(=O)Cc2ccccc2)CC1 | -14.3 | -5.0% | ? | -21.0%
SMILES | IP6K1 inh | HEK293 viab | KDM5B inh | SNCA expr inhib
O=C(COc1ccc(C2CCCCC2)cc1)Nc1ccc2oc(-c3ccncc3)nc2c1 | nt | nt | i | nt
Cc1ccc(CNC(=O)CCc2ncc(-c3c(F)cccc3F)o2)cc1F | nt | nt | i | nt
CCc1noc(-c2ccn3c(CNC(=O)c4ccc(F)cc4)nnc3c2)n1 | -0.2 | 6.9% | 12.6µM* | 2.9%
Cc1cccc(NC(=O)CCC2CCCCC2)c1 | nt | nt | i | nt
CCc1nc2nccc(-c3ccc(OC)cc3)n2n1 | -4.2 | 4.4% | 22.4µM* | ?
O=C(Nc1ccc(F)c(F)c1)c1cc2n(n1)CC(c1ccc(Cl)cc1)OC2 (stereo not drawn) | 29.1 | 3.8% | i | 14.6%
CCc1cccc(C)c1Nc1c(-c2cccc(O)c2)nc2cnccn12 | 10.6 | ? | ? | 39.0%
O=C(NCc1ccccc1Cl)C1CCCCN1Cc1ccc(-c2ccsc2)cc1 (stereo not drawn) | 0.6 | 3.9% | nt | -9.2%
